From PubChem BioAssay AID624405 (Broad Institute, 2012) come the findings set out here.

Among all 1,900 compounds or so, about 250 (13%) were called active. About 4% were inconclusive and are not listed. Only a sample is shown. Measured potencies and affinities stand elsewhere. Values without a mark were called inactive.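 How the source made its calls: active means fitted curve reaches 40% rescue activity at or below the top valid dose, in every test run; inconclusive means test runs disagree, some active and some inactive; inactive means every run misses the threshold or moves the wrong way.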

This test can be described thus: suppressors of statin myotoxicity in myotubes, dose response, cell-based, C2C12 myotubes, ATP luminescence, cherry pick (AID 624405).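 Further: myotubes are challenged with simvastatin at 10 µM to lower ATP.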 The conditions noted are these: C2C12 myotubes + simvastatin, 48 h, scaled: DMSO wells 0, geranylgeraniol wells 100; series mostly up to 19.5 µM; rescue activity (ATP increase): at the top concentration.
Regarding `CC1(C)CC(C(=O)Nc2nccs2)CCO1` (stereo not drawn), the “rescue activity (ATP increase)” value is 0.246%. To `C[C@@H]1CN([C@@H](C)CO)C(=O)c2cc(NS(=O)(=O)c3cccs3)ccc2O[C@H]1CN(C)S(=O)(=O)c1ccc(Cl)cc1` belongs 10.6% [at 21 µM]; to `COc1ccc(OC)c(S(=O)(=O)Nc2ccccc2C)c1`, 1.7%; to `CCCOn1nnnc1-c1ccccc1`, 36.3%. `C[C@@H]1CCCCO[C@H](CN(C)C(=O)Nc2cccc3ccccc23)[C@H](C)CN([C@@H](C)CO)C(=O)c2cc(NS(=O)(=O)c3ccc(Cl)cc3)ccc2O1`: the “rescue activity (ATP increase)” value is 9.78%. The result for `CC1CCN(c2ncnc3c2cnn3Cc2ccc(Cl)cc2)CC1` reads 30.3%.

As for `C[C@H]1CN([C@@H](C)CO)C(=O)c2cc(C3=CCCCC3)cnc2O[C@@H]1CN(C)Cc1ccccc1F`, the “rescue activity (ATP increase)” value is 14.8%. Turning to `COc1ccccc1OCCNC1CCCC1`, the “rescue activity (ATP increase)” value is 13%. `C[C@@H]1CN([C@H](C)CO)C(=O)Cc2cc(NS(=O)(=O)c3cn(C)cn3)ccc2O[C@@H]1CN(C)Cc1ccc(-c2ccccc2)cc1`: the “rescue activity (ATP increase)” value was 26.4%. The result for `CCOC(=O)c1nn(-c2cccc(Cl)c2)c(C)c1C(C)=O` reads 17.9%; that for `O=C(Cn1cnc2c(cnn2-c2ccccc2)c1=O)c1ccc(Cl)cc1`, 30.3%; that for `COc1ccc(NC(=O)Nc2cccc3c2O[C@@H](CN(C)C(=O)Nc2cccc4ccccc24)[C@@H](C)CN([C@H](C)CO)C3=O)cc1`, 4.56%. The result for `C[C@@H]1CN([C@@H](C)CO)C(=O)c2cc(N(C)C)ccc2O[C@H]1CN(C)Cc1ccc(-c2ccccc2)cc1` reads 9.05% [at 21 µM]. `Oc1ccccc1/C=N/c1c(-c2ccco2)nc2ccccn12`: the “rescue activity (ATP increase)” value was -96%. Regarding `CC(c1nc2ccccc2c(=O)[nH]1)N1CCN(C)CC1` (stereo not drawn), the “rescue activity (ATP increase)” value was -6.72%. As to `C[C@H]1CN([C@@H](C)CO)C(=O)c2cc(NS(=O)(=O)c3cccs3)ccc2O[C@H]1CN(C)Cc1ccc(Cl)c(Cl)c1`, the “rescue activity (ATP increase)” value was 0.067%. The result for `O=C(NCc1ccco1)C1CCCN(S(=O)(=O)c2ccccc2)C1` (stereo not drawn) reads 12.2%; that for `O=C(Nc1ccc(S(=O)(=O)N2CCCCC2)cc1)c1ccco1`, -19.1%; that for `C[C@H]1CN([C@@H](C)CO)C(=O)c2cc(NC(=O)Cc3cn(C)c4ccccc34)ccc2O[C@@H]1CN(C)Cc1ccc(C(F)(F)F)cc1`, 21.4%.

For `C[C@@H]1CN([C@H](C)CO)C(=O)c2cc(NC(=O)Cc3cn(C)c4ccccc34)ccc2O[C@H]1CN(C)Cc1ccc(-c2ccccc2)cc1`, the “rescue activity (ATP increase)” value was 24.7%.

`C[C@H](CO)N1C[C@H](C)[C@H](CN(C)Cc2ccc(C(=O)Nc3ccccc3N)cc2)Oc2ccc(NC(=O)Cn3cnnn3)cc2C1=O`: the “rescue activity (ATP increase)” value is 35.1% [at 21 µM].

Regarding `CC(=O)N(C)c1ccc(OCC(O)COc2ccc(N(C)C(C)=O)cc2)cc1`, the “rescue activity (ATP increase)” value is 4.59%.

As to `Cc1cccc(NC(=O)C2CCCN(S(=O)(=O)c3cccc4nsnc34)C2)n1` (stereo not drawn), the “rescue activity (ATP increase)” value is 20.1%.
